# Measured values published in PubChem BioAssay AID504332 (National Center for Advancing Translational Sciences (NCATS), 2011).
# Out of some 350,000 compounds screened, about 31,000 (8.9%) were called active. About 15% were inconclusive and are not listed. Many of the other results were omitted from the sample, so actives are more common in it than they were. More than one record can exist for a structure, and the calls need not agree. A number with no mark means an inactive call. Calls follow the shape of the dose curve; as a rule, active = well fitted inhibition curve with a large enough effect; inconclusive = small, poorly fitted or top-dose-only effect; inactive = no such curve, though single readings can be large or run the other way.
# Biological target: Histone-lysine N-methyltransferase EHMT2 (Homo sapiens) (UniProt Q96KQ7)
# Assay: qHTS Assay for Inhibitors of Histone Lysine Methyltransferase G9a; also: nearly all actives have a fitted effect of over 75% in size
# Conditions: G9a H3K9 monomethylation, AlphaScreen, 2 h; series mostly up to 59 µM; activity, negative = inhibition: at the top concentration
# Method in brief: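 G9a (20 nM) was preincubated 15 min with compound, then reacted 2 h at room temperature with 500 nM biotin-H3K9 peptide and 20 µM SAM. Monomethyl-H3K9 detected by AlphaScreen using anti-H3K9me1 antibody.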
# % is scaled to controls: 0 for no effect and ±100 for the full control effect; potency is read from the fitted curve at half-maximal effect.
# Histone-lysine N-methyltransferase EHMT2 (Homo sapiens), sequence (Q96KQ7 913-1193 limits assumed): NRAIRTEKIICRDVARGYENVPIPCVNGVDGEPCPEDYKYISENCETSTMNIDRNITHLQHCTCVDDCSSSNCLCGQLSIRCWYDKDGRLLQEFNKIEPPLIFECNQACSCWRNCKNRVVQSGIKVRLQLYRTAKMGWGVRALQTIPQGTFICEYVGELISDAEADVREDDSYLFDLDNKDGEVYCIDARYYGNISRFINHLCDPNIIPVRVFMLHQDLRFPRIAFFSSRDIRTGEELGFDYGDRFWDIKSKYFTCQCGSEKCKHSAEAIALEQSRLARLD
SMILES,"activity, negative = inhibition",Potency
COc1ccc(C2CC(=O)N(Cc3ccccc3C)c3c2c(C)nn3-c2nc(C)cc(C)n2)c(OC)c1 (stereo unspecified),-2.3%,–
CC(=O)NNC1=Nc2ccccc2N(C)C(C)C1 (stereo unspecified),–,31.6 µM (active)
Cc1ccc(Nc2cc(C)nc3c(C)ccc([N+](=O)[O-])c23)cc1,–,11.2 µM (active)
Cc1cc(C)n2nc(C(=O)OCC(=O)N(C)CC(=O)Nc3ccc(F)cc3)nc2n1,-2.62% [at 12.7 µM],–
CSc1nn(Cc2cccc(C)c2)c(N)c1S(=O)(=O)c1ccccc1,-1.54%,–
COc1ccc2ncc3c(-c4ccc(C)c(C)c4)nn(CC(=O)NC4CCCC4)c3c2c1,6.47%,–
CCOC(=O)c1c(NC(=S)NC)sc2c1CCCC2,–,11.2 µM (active)
CC(C)(C)n1ncc2c(=O)n(Cc3c(Cl)cccc3Br)cnc21,-12.6% [at 2.33 µM],–
CCOC(=O)c1sc(NC(=O)CSc2nc(O)c(Cc3ccccc3)c(=O)[nH]2)nc1C,–,50.1 µM (active)
Cc1sc2ncnc(SCC(=O)Nc3ccc(CN4CCCC4)cc3)c2c1C,10.2% [at 12.7 µM],–
COc1ccc(/C=N/N=C2/C(=O)Nc3ccccc32)cc1O,16.7%,–
COc1ccccc1CCNC(=O)c1c(C)nn(CC(C)C)c1Cl,46.5% [at 102 µM],–
Cn1c(=NC(=O)CSCC(=O)N2CCCCC2)sc2ccccc21,8%,–
CCOC(=O)c1ccc(N2C(=O)c3n[nH]c(C)c3C2c2ccc(O)c(OC)c2)cc1 (stereo unspecified),–,inactive
Cc1ccc(-n2nc3cc(Cl)c(NC(=O)c4ccco4)cc3n2)cc1,-40.1%,–
Cc1cccc(OP(=O)(Nc2c(C)n(C)n(-c3ccccc3)c2=O)Oc2cccc(C)c2)c1,-3.28%,–
O=S(=O)(c1ccc(-c2ccno2)s1)N1CCCCC1,100% [at 102 µM],–
O=C(C1=C(O)C(=O)N(Cc2ccccc2)C1c1ccco1)c1ccco1 (stereo unspecified),0.744% [at 12.7 µM],–
CC(=O)OCCN(CCCn1c(-c2ccncc2)nc2ccccc21)c1nc(-c2ccc(C)cc2)cs1,–,56.2 µM (active)
CC(=O)c1c(N)n(C)c(=O)n(C)c1=O,17.5%,–
CCN1CCc2nc3sc(C(=O)Nc4ccccc4OC(F)(F)F)c(N)c3cc2C1,–,14.1 µM (active)
COc1ccccc1C(CNC(=O)c1ccc(C)c(S(=O)(=O)N2CCCCC2)c1)N(C)C (stereo unspecified),24.7% [at 12.7 µM],–
CCCc1[nH]nc2c1C(c1ccc(Br)s1)C(C#N)=C(N)O2 (stereo unspecified),–,50.1 µM (active)
Cc1ccc(CNC(=O)CSc2c(C)cnc3c2c(=O)n(C)c(=O)n3C)cc1,-1.97%,–

SMILES,"activity, negative = inhibition",Potency
COc1ccc(C(=O)NCC2CCCN2S(=O)(=O)c2cccs2)cc1OC (stereo unspecified),4.75% [at 102 µM],–
CCN(C(=O)CSc1ncnc2c1cnn2-c1ccccc1)C1CCS(=O)(=O)C1 (stereo unspecified),7.57% [at 0.501 µM],–
CNC(=S)N1N=C(c2ccccc2)CC1c1ccc(Br)cc1 (stereo unspecified),-5.86% [at 102 µM],–
COc1ccc(OCC(=O)N2CCN(C(=O)c3cccs3)CC2)cc1,11.1%,–
O=C(NC(=S)Nc1ccc(S(=O)(=O)N2CCOCC2)cc1)c1ccccc1[N+](=O)[O-],–,39.8 µM (active)
c1ccc(-c2cc(-c3ccccc3)[nH]n2)cc1,26.9% [at 102 µM],–
COc1cc(NC(=O)CN2CCN(S(=O)(=O)c3ccc(Br)cc3)CC2)cc(OC)c1,-2.68%,–
COc1ccc(OCCCC(=O)Nc2cccc(S(=O)(=O)N3CCCCCC3)c2)cc1,-48.2% [at 12.7 µM],–
O=C(CCCCn1c(=O)c2ccccc2n(CC(=O)Nc2cccc(C(F)(F)F)c2)c1=O)NCc1ccc2c(c1)OCO2,-4.83%,–
Cc1ccc(Nc2nc(-c3ccc(O)cc3O)cs2)nc1,–,10 µM (active)
CNC(=O)c1c(NC(NC(=O)c2ccco2)C(=O)c2ccc(Cl)cc2)sc2c1CCCC2 (stereo unspecified),–,11.2 µM (active)
Cc1cc2nc(SCCN3CCOCC3)[nH]c2cc1C,12.3%,–
COc1cccc(CNC(=O)c2ccc3c(Cl)c4c(nc3c2)CCCC4)c1,-40.5%,–
COc1ccccc1CNS(=O)(=O)c1cc(C(=O)NCc2ccccn2)c(Cl)cc1Cl,-12.7% [at 102 µM],–
O=C(/C=C/c1ccccc1[N+](=O)[O-])NCC1CCCO1 (stereo unspecified),-4.67%,–
CC(C)NC(=O)NC(=O)COC(=O)c1ccc(NC(=O)CC#N)cc1,-1.05%,–
CC(=O)Nc1cccc(C(=O)OCC(=O)c2ccc3c(c2)OCO3)c1,-29% [at 102 µM],–
O=C(N/N=C/c1ccccc1O)C1CCCC1,36.3% [at 102 µM],–
O=c1cc(-c2ccccc2)[nH]c2nc(Cl)ccc12,48.3% [at 12.7 µM],20 µM (active)
Cc1ccn(CCC(=O)N2c3ccccc3CC2C)n1 (stereo unspecified),7.81% [at 102 µM],–
CCOc1ccc(S(=O)(=O)N2CCC(C(=O)NCC(=O)Nc3cccc(Cl)c3C)CC2)cc1,15.9%,–
CCOC(=O)C1=C(CN2CCc3ccccc32)NC(=O)NC1c1cccc([N+](=O)[O-])c1 (stereo unspecified),–,39.8 µM (active)
CSCC[C@H](NC(=O)N1CCn2c1nc1ccccc12)C(=O)NCc1ccc2c(c1)OCO2,-13.1% [at 102 µM],–
NC(=O)c1ccc(CN2CCC(Cc3ccccc3)CC2)cc1,3.65% [at 102 µM],–

SMILES,"activity, negative = inhibition",Potency
O=C(CSc1ccccc1)Nc1ccc(C(=O)Nc2cccc(O)c2)cc1,15.3% [at 102 µM],–
COc1cc(C(=O)Nc2ccc(-n3c(C)nc4ccccc4c3=O)cc2)cc(OC)c1OC,2.32%,–
CN(CC(=O)Nc1ccc(Cl)cc1)C(=O)CNC(=O)c1ccc2ccccc2c1,86.3% [at 102 µM],–
CCOC(=O)c1c(NC(=O)CN2C(=O)NC3(CCC(C)CC3)C2=O)sc(C)c1CC (stereo unspecified),-0.128%,–
COc1cccc(CNC(=O)c2ccc3c(c2)N(Cc2ccc(C(F)(F)F)cc2)C(=O)c2ccccc2S3)c1OC,-7.77%,–
COc1ccc(NC(=O)N2CCCC(C(=O)Nc3ccccc3OC)C2)cc1 (stereo unspecified),-0.0547% [at 102 µM],–
CCCc1nnc(NC(=O)c2cccs2)s1,-0.387% [at 12.7 µM],–
Cc1ccc(S(=O)(=O)N/N=C\c2cc3c(cc2[N+](=O)[O-])OCO3)cc1,–,5.62 µM (active)
CCCN(CCC)S(=O)(=O)c1ccc(C(=O)Nc2sc3c(c2C(=O)OC)CCN(CC)C3)cc1,-2.33%,–
COc1ccc(-n2c(=O)c3ccccc3n(Cc3ccccc3Cl)c2=O)cc1,-1.02%,–
Cc1ccc(NC(=S)N(Cc2ccco2)C(C)c2cccs2)cc1 (stereo unspecified),18.1%,–
O=C(NCc1ccc2c(c1)CCN2C(=O)c1ccccc1)Nc1cc(F)ccc1F,-15.2%,–
O=C1/C(=C\c2cccnc2)CN(Cc2ccccc2)C/C1=C\c1cccnc1,-13.5%,–
CCc1cccc(NC(=O)CCCN2C(=O)C(c3ccccc3)Oc3cccnc32)c1 (stereo unspecified),26% [at 0.0925 µM],–
COc1ccc(-c2cc(C(=O)NC(Cc3c[nH]c4ccccc34)C(=O)O)c(C)o2)cc1OC (stereo unspecified),–,10 µM (active)
Cc1ccc(S(=O)(=O)c2nc(-c3ccco3)oc2SCC(=O)Nc2ccc(F)cc2)cc1,0.772%,–
CCOc1ccc(CCNC(=O)CCc2nnc3ccc(N4CCCC4)nn23)cc1OCC,-10.3% [at 102 µM],–
Cc1onc(-c2ccccc2)c1C(=O)NNC(=S)NC(=O)c1ccc(F)cc1,–,31.6 µM (active)
Cc1ccc(-n2ncc(C(=O)N(C)Cc3ccccc3)c2-n2cccc2)cc1,-21.6%,–
NC(=O)N1CCc2ccccc21,21.5% [at 102 µM],–
COc1ccccc1CNS(=O)(=O)c1ccc(C)cc1,8.26%,–
CCN1CCN(CCNC(=O)c2ccc(/C=C3/Sc4ccccc4N(Cc4cccc(C)c4)C3=O)cc2)CC1,–,44.7 µM (active)
CC(c1ccccn1)N(C)C(=O)c1ccc2nc(Cc3cccc(Cl)c3)oc2c1 (stereo unspecified),75.5% [at 102 µM],–
Cc1oc2ccc(O)c(CN3CCCCC3)c2c1C(=O)Nc1cccc(C(F)(F)F)c1,-4.04%,–

SMILES,"activity, negative = inhibition",Potency
COc1ccccc1NC(=S)N1CCN(c2ccc(F)cc2)CC1,-4.21% [at 0.501 µM],–
CC1(C)CC(=O)C=C(c2ccc3ncccc3c2)C1,6.31% [at 2.33 µM],–
COc1ccc(Cl)cc1NC(=O)CSc1nc(=O)[nH]c2c1CCCC2,-3.14%,–
COc1ccc(NC(=O)c2cc([N+](=O)[O-])ccc2NC(=O)CNC2CCCCC2C)c(OC)c1 (stereo unspecified),-24.2% [at 102 µM],–
CC(C)N(Cc1ccccc1)C(=O)COC(=O)c1ccccc1SCC(=O)N1CCCC1,-46.5% [at 0.501 µM],–
COc1ccc(S(=O)(=O)N2CCN(c3ccc(F)cc3)CC2)cc1-c1noc(C)n1,6.56%,–
Cc1ccc(/C([O-])=C(/C(=S)NCc2ccco2)[n+]2ccccc2)cc1[N+](=O)[O-],–,39.8 µM (active)
C/C=C/C=N/NC(=O)c1ccncc1,3.78% [at 12.7 µM],–
COc1ccc(C(=O)N(Cc2ccc(N(C)C)cc2)C2CCS(=O)(=O)C2)cc1 (stereo unspecified),-2.24% [at 102 µM],–
COc1cc(C)c(C)cc1S(=O)(=O)N1CCCc2ccccc21,87% [at 102 µM],–
O=[N+]([O-])c1cccc(/C=N/Nc2ncc(Br)cn2)c1,18% [at 0.501 µM],–
Cc1ccnc(NC(=O)CCC(=O)N(CC(=O)NCCc2ccccc2)Cc2cccs2)c1,7.27% [at 102 µM],–
O=C(Nc1ccc2oc(-c3ccc(O)c(Br)c3)nc2c1)c1cc2ccccc2o1,–,inactive
CC(C)OC(=O)c1ccc(COc2ccc3ccc(=O)oc3c2)o1,14.1% [at 102 µM],–
COc1ccccc1CN1CCN(C(c2ccccc2)c2ccccc2)CC1,–,10 µM (active)
O=C(N/N=C/c1ccc([N+](=O)[O-])cc1)c1c[nH]c2ccccc12,-27.9% [at 102 µM],–
COc1ccc(-c2c(C)c3ccc(O)c(CN4CCCC4)c3oc2=O)cc1OC,13.2%,–
Cc1cccc(C(=O)OC(C)C(=O)NC2CCCc3ccccc32)c1O (stereo unspecified),18.2% [at 12.7 µM],–
COc1ccc(S(=O)(=O)NCC(c2ccc(N(C)C)cc2)N2CCCC2)cc1 (stereo unspecified),0.776% [at 12.7 µM],–
CCOC(=O)c1ccc(NC2=CC(c3ccc(OCC)cc3)N(c3ccc(C(=O)OCC)cc3)C2=O)cc1 (stereo unspecified),-41.8%,–
Cc1ccc(C)c(Nc2nnc(-c3ccc(C)c(S(=O)(=O)N4CCCCC4)c3)c3ccccc23)c1,-34.2%,–
CNC(=O)c1ccc(-c2nc(CN3CCc4ccccc43)c(C)o2)cc1,-0.994% [at 12.7 µM],–
CCn1c2c(c(=O)n3ncc(C(=O)N4CCN(c5ccccc5)CC4)c13)CN(Cc1ccc(OC)cc1)CC2,-14%,–
